Pf Dd2 growth: P. falciparum Dd2 growth inhibitors, primary screen, SYBR Green fluorescence, single dose replicates. 72 h; active compounds read low. activity change, % at 10 µM. hit rate 2.3% among 94,000. AID 1159554, 2015; in the data active means activity change below about -80%; inconclusive means no clear call, values can overlap the other calls
T cruzi growth-1: T. cruzi intracellular proliferation inhibitors, primary screen, cell-based, beta-gal Tulahuen parasites, NIH3T3 host, luminescence; hit rate 5.9% among 77,000; T. cruzi beta-gal in NIH3T3, GalScreen luminescence, 90 h; inhibition, % at 8.34 µM; AID 624255, 2012;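 active means mean inhibition above about 93%, with at least 55% of replicates each passing it, limit read from the data, passing the limit was not always enough; inconclusive means only one of those two conditions holds; inactive means neither condition holds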
C diff HTS: C. difficile growth inhibitors, primary screen, HTS | Clostridium difficile clinical isolate growth, OD600, 24 h; active compounds read low | growth activity, negative = inhibition, % at 16 µg/mL (by protocol) | hit rate 0.25% among 86,000 | AID 1259249, 2017;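 active means mean growth activity at or below -80% and every replicate also at or below -80%; inconclusive means mean at or below -80% but some replicate above -80%; inactive means mean growth activity above -80%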
T cruzi growth-2: T. cruzi intracellular proliferation inhibitors, confirmation, cell-based, NIH3T3 host, beta-gal parasite, luminescence, cherry-pick; shares compounds with T cruzi growth-1; T. cruzi beta-gal in NIH3T3, GalScreen luminescence, 90 h; inhibition, % at 8.35 µM; hit rate 72% among 5,600; AID 651739, 2012;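 active means mean replicate inhibition above about 95% and at least 55% of replicates individually reaching it, limit read from the data; inconclusive means only one of the two criteria is met; inactive means neither criterion is met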
T cruzi growth-3: inhibitors of intracellular T. cruzi replication, confirmation, NIH3T3 host cells, beta-gal parasites, cherry-pick, set 2. inhibition, % at 2.09 µM. T. cruzi beta-gal in NIH3T3, GalScreen luminescence, 90 h. hit rate 21% among 5,600. shares compounds with T cruzi growth-1;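 active means mean inhibition above about 95%, with at least 55% of replicates also reaching it, limit read from the data; inconclusive means meets just one of the two conditions; inactive means meets neither condition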
NIH3T3 tox: cytotoxicity in mouse NIH/3T3 fibroblasts, confirmation, cytotoxicity control for T. cruzi proliferation inhibitor project, cell-based, cherry-pick, single point; shares compounds with T cruzi growth-1; NIH/3T3 viability, CellTiter-Glo ATP luminescence, 90 h; cytotoxicity (signal decrease), % at 8.35 µM; hit rate 14% among 5,600;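 active means mean signal decrease across replicates above about 35% based on untreated-well scatter, with enough replicates individually passing, limit read from the data; inconclusive means no rule stated though some were filed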
NIH3T3 tox 2: NIH/3T3 fibroblast cytotoxicity, confirmation, cytotoxicity control, cell-based, cherry-pick, single point, set 2; shares compounds with T cruzi growth-1; NIH/3T3 viability, CellTiter-Glo ATP luminescence, 90 h; inhibition, % at 24.9 µM; hit rate 56% among 5,600;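 active means mean loss of cell viability signal at or above a set limit, and enough replicates individually reaching it; inconclusive means meets only the mean limit or only the replicate share; inactive means meets neither condition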
Hits are given with their value; . = inactive; ? = inconclusive; / = not tested or not shown. In the library only some 6.7% were active in any assay of this set; here they are far more common.

SMILES	Pf Dd2 growth	T cruzi growth-1	C diff HTS	T cruzi growth-2	T cruzi growth-3	NIH3T3 tox	NIH3T3 tox 2
COc1cccc(S(=O)(=O)N(C)C[C@@H]2Oc3cc(C4=CCCCC4)ccc3S(=O)(=O)N([C@@H](C)CO)C[C@H]2C)c1	.	/	.	/	/	/	/
COc1ccc2c3c([nH]c2c1)[C@@H](CO)N(Cc1ccccc1)CC31CN(C(=O)c2ccccn2)C1	.	/	/	/	/	/	/
C[C@@H]1CCCCO[C@@H](CN(C)C(=O)Nc2cccc3ccccc23)[C@H](C)CN([C@@H](C)CO)C(=O)c2cc(NC(=O)Nc3ccccc3)ccc2O1	.	.	.	/	/	/	/
C[C@@H]1CN([C@@H](C)CO)C(=O)c2cc(NC(=O)C3CCCCC3)ccc2O[C@@H](C)CCCCO[C@H]1CN(C)C(=O)Nc1ccccc1	.	.	.	/	/	/	/
CO[C@H]1CN(C)C(=O)c2ccc(NC(=O)C3CCC3)cc2OC[C@@H](C)N(CC2CCCCC2)C[C@@H]1C	.	?	/	107.0	.	.	103.3
C[C@@H]1CN([C@H](C)CO)C(=O)Cc2cc(NC(=O)C3CC3)ccc2O[C@H]1CN(C)Cc1ccc(-c2ccccc2)cc1	.	.	.	/	/	/	/
O=C(C1CCCC1)N1CCCCN2[C@H](CO)[C@H](c3ccc(C#CC4(O)CCCC4)cc3)[C@H]2C1	.	104	.	109	.	.	30
CCC(=O)Nc1ccc2c(c1)C(=O)N(C)C[C@@H](OC)[C@H](C)CN(C(=O)c1ccncc1)[C@@H](C)CO2	.	.	/	/	/	/	/
CC(C)CC#Cc1ccc2c(c1)O[C@H](CN(C)C(=O)C1CCOCC1)[C@@H](C)CN([C@H](C)CO)S2(=O)=O	.	.	.	/	/	/	/
C[C@@H]1CCCCO[C@H](CN(C)C(=O)Nc2ccc3c(c2)OCO3)[C@@H](C)CN([C@H](C)CO)C(=O)c2cc(NS(=O)(=O)c3cn(C)cn3)ccc2O1	.	.	.	/	/	/	/
COc1cccc(S(=O)(=O)N(C)C[C@H]2Oc3cc(C#CCC(C)C)ccc3S(=O)(=O)N([C@H](C)CO)C[C@H]2C)c1	.	?	.	97.4	115.2	.	74.2
CN1C(=O)c2cc(NC(=O)Cc3cccs3)ccc2OC[C@H]2O[C@@H](CC(=O)O)CC[C@H]21	.	.	.	/	/	/	/
O=C(Cc1ccccn1)N1CC(=O)N2[C@@H](CO)[C@H](c3ccc(C#CC4CCCC4)cc3)[C@@H]2C1	.	/	.	/	/	/	/
Cc1ccc(S(=O)(=O)NC[C@H]2CC[C@H]3[C@H](CN3Cc3cc(-c4ccccc4)on3)O2)cc1	.	/	.	/	/	/	/
C[C@@H]1CN([C@@H](C)CO)S(=O)(=O)c2ccc(C#Cc3ccccc3F)cc2O[C@@H]1CN(C)C(=O)Cc1cccnc1	.	?	.	102	.	.	70
Cc1ccc(S(=O)(=O)N[C@@H]2CC[C@@H](CCNC(=O)c3ccccc3F)O[C@@H]2CO)cc1	.	.	/	/	/	/	/
C[C@H](CO)N1C[C@H](C)[C@@H](CN(C)Cc2ccccc2F)Oc2ncc(/C=C/c3ccccc3)cc2C1=O	.	120	.	108	.	.	104
CNC[C@@H]1Oc2c(NS(=O)(=O)c3cn(C)cn3)cccc2C(=O)N([C@H](C)CO)C[C@H]1C	.	.	.	/	/	/	/
COc1ccc(CN(C)C[C@H]2OCc3cn(nn3)CCCC(=O)N([C@H](C)CO)C[C@@H]2C)cc1	.	.	.	/	/	/	/
CC(C)CC#Cc1ccc2c(c1)O[C@H](CN(C)C(=O)Cc1cccnc1)[C@H](C)CN([C@H](C)CO)S2(=O)=O	.	/	.	/	/	/	/
COc1cccc(-c2ccc3c(c2)[C@@H]2[C@@H](CCN2S(=O)(=O)c2ccccc2OC)[C@H](CO)N3)c1	.	.	.	/	/	/	/
C[C@@H]1CN([C@H](C)CO)C(=O)c2cc(C#Cc3ccccc3F)cnc2O[C@@H]1CN(C)C	.	98.1	.	.	.	.	?
COCC(=O)N1CCCCN2[C@H](CO)[C@H](c3ccc(C#Cc4ccccc4)cc3)[C@@H]2C1	.	?	.	98.8	.	44.2	69.0
C[C@H](CO)N1C[C@H](C)[C@@H](CN(C)C)Oc2ncc(C#Cc3ccccc3F)cc2C1=O	.	.	.	/	/	/	/
O=C(C[C@H]1CC[C@H]2[C@@H](COC[C@H](O)CN2C(=O)c2ccccc2F)O1)NCc1ccc(-c2ccccc2)cc1	.	/	.	/	/	/	/
SMILES	Pf Dd2 growth	T cruzi growth-1	C diff HTS	T cruzi growth-2	T cruzi growth-3	NIH3T3 tox	NIH3T3 tox 2
Cc1ccc(S(=O)(=O)N(C)C[C@@H]2Oc3ccc(NS(=O)(=O)c4ccc(Cl)cc4)cc3CC(=O)N([C@H](C)CO)C[C@H]2C)cc1	.	.	.	/	/	/	/
CO[C@@H](CN(C)C(=O)Nc1ccc(C(F)(F)F)cc1)[C@@H](C)CN(Cc1ccccc1Cl)[C@@H](C)CO	.	.	/	/	/	/	/
O=C(Nc1ccccc1)N1CCCCN2[C@H](CO)[C@H](c3ccc(-c4ccncc4)cc3)[C@@H]2C1	.	.	.	/	/	/	/
COc1ccccc1-c1ccc([C@H]2[C@H]3CN(Cc4ccncc4)CCCCN3[C@H]2CO)cc1	.	.	.	/	/	/	/
C[C@H](O)C#Cc1ccc2c(c1)O[C@@H](CN(C)Cc1ccncc1)[C@H](C)CN([C@@H](C)CO)S2(=O)=O	.	110	.	98	.	.	50
COCC(=O)N1CCCCN2[C@H](C1)[C@@H](c1ccc(C#Cc3ccccc3)cc1)[C@@H]2CO	.	.	.	/	/	/	/
CS(=O)(=O)N1CC2(C1)[C@H](c1ccccc1)[C@@H](CO)N2CC1CC1	.	/	.	/	/	/	/
CNC[C@H]1Oc2ccc(NC(=O)Nc3ccc(OC)cc3)cc2CC(=O)N([C@H](C)CO)C[C@H]1C	.	.	.	/	/	/	/
O=C(Nc1ccc2c(c1)[C@@H]1C[C@H](CC(=O)N3CCc4ccccc4C3)O[C@H](CO)[C@@H]1O2)c1cccnc1	.	.	/	/	/	/	/
Cc1cccc(S(=O)(=O)N2CCCCN3[C@H](CO)[C@H](c4ccc(-c5ccccc5)cc4)[C@H]3C2)c1	.	.	.	/	/	/	/
COc1ccc(NC(=O)Nc2ccc3c(c2)[C@@H]2C[C@H](CC(=O)NCCc4ccccc4)O[C@H](CO)[C@@H]2O3)cc1	.	159	.	105	101	.	.
OC[C@H]1Nc2ccc(-c3ccccc3)cc2[C@H]2[C@@H]1CCN2Cc1ccc(F)cc1	.	104	.	99	113	.	105
